Measurements from PubChem BioAssay (Tox21).
Several values for one entry are separate records, joined by “and”; a condition that tells them apart may be missing. Equal values may be shown once. Records with an inconclusive call do not appear. A call without a number means that no potency is given here. Some compounds were tested as several samples or in several runs, with calls that do not always agree. Activity calls are given as the source filed them. Calls come from the whole dose curve.

Test: qHTS assay to identify small molecule agonists of the NFkB signaling pathway - cell viability counter screen (AID 1159515); note: nearly all actives have a fitted effect of over 55% in size
Conditions: NFkB-bla ME-180 viability, CellTiter-Glo luminescence, 5 h; series mostly up to 61 µM
From the text: National Center for Advancing Translational Sciences [NCATS]
NIH Chemical Genomics Center [NCGC]
U.S. Environmental Protection Agency [EPA]
National Institutes of Environmental Health Sciences [NIEHS]
National Toxicology Program [NTP]
U.S. Food and Drug Administration [FDA]
Transcription factors and their stimulated target gene expression play pivotal roles across many cellular processes including responses to environmental stimuli. Proper regulation of associated pathways is critical to maintain cell health and function. Constitutive activation of transcription factor pathways has been implicated in tumors as it may block cellular functions such as apoptosis and lead to invasion and metastasis. One important transcription factor that stimulates gene expression in response to cytokines, UV radiation, and other stimuli is nuclear factor-kappa B (NFkB). To measure activation of the NFkB pathway, the CellSensor NFkB-bla ME-180 cell line (Life Technologies, Carlsbad, CA) that stably expresses beta-lactamase reporter gene under the regulation of a NF-kB response element was used. This assay allows measurement of the NFkB pathway activity induced by compounds in a ME-180 cell line. This system quantitates NF-kB activity using a FRET-based assay system where beta-lactamase expression disrupts FRET, allowing for fluorescent measurement of activity. This cell line has been used to screen the Tox21 10K compound library and to identify compounds that induce the NFkB pathway activity. The cytotoxicity of the Tox21 compound library against the NFkB-bla ME-180 cell line was tested in parallel by measuring cell viability using the CellTiter-Glo assay in the same wells.
Tox21 Assay Protocol Summary:
NFkB-bla ME-180 cells were dispensed at 2,000 cells/6 uL of assay medium per well into black wall/clear-bottom 1536-well plates using a Multidrop Combi (ThermoFisher Scientific, Waltham, MA) dispenser. After the assay plates were incubated at 37 C and 5% CO2 for an overnight, 23 nL of compounds dissolved in DMSO, positive controls or DMSO only was transferred to the assay plate by a Pintool station (Kalypsys, San Diego, CA). The assay plates were incubated at 37 C and 5% CO2 for 5 hr. One uL of LiveBLAzer B/G FRET substrate (Life Technologies) was added using a Flying Reagent Dispenser (Aurora Discovery, San Diego, CA) and the plates were incubated at room temperature for 1.5 hr. Fluorescence intensity (405 nm excitation, 460 nm and 530 nm emissions) was measured using an Envision plate reader (PerkinElmer, Shelton, CT). For cytotoxicity, 3 ul/well of CellTiter-Glo reagent was added into the assay plates using an FRD. After 30 min incubation at room temperature, the luminescence intensity was measured using a ViewLux plate reader (PerkinElmer).
Potency is the fitted concentration of half-maximal effect.

Structure (SMILES) | Potency
Clc1cccc(C(Cl)(Cl)Cl)n1 | inactive
O=S(=O)(O)C(F)(F)C(F)(F)C(F)(F)C(F)(F)C(F)(F)C(F)(F)C(F)(F)C(F)(F)F | inactive
CCCCOCCOC(C)=O | inactive
CC(C)(c1ccc(OCC2CO2)cc1)c1ccc(OCC2CO2)cc1 (stereo not given) | inactive
CCCCOCC1CO1 (stereo not given) | inactive
COP(=S)(OC)SCn1nnc2ccccc2c1=O | inactive
O=[N+]([O-])c1ccc(Nc2ccccc2)cc1 | inactive and 43.6 µM (active)
CC1CC(=O)O1 (stereo not given) | inactive
Cc1cc(Cl)ccc1N=CN(C)C | inactive
[CH3][Sn]([Cl])([Cl])[Cl] | inactive
CCCCCCCCCc1ccc(O)cc1 | inactive
CC(C)Nc1nc(Cl)nc(NC(C)C)n1 | inactive
CNC(=S)S | inactive
CC(C)=CC1C(C(=O)OCc2cccc(Oc3ccccc3)c2)C1(C)C (stereo not given) | inactive
Nc1ncn[nH]1 | inactive
O=C(O)c1nn(Cc2ccc(Cl)cc2Cl)c2ccccc12 | inactive
C=CC(Cl)CCl (stereo not given) | inactive
O=C1CCCO1 | inactive
CCC/C=N/O | inactive
CC[n+]1c(-c2ccccc2)c2cc(N)ccc2c2ccc(N)cc21 | inactive

Structure (SMILES) | Potency
CC1=C(C(=O)Nc2ccccc2)SCCO1 | inactive
c1ccc2c(c1)Nc1ccccc1S2 | inactive
CCOP(=S)(OCC)OP(=S)(OCC)OCC | inactive
CCCCSP(=O)(SCCCC)SCCCC | inactive
CCOP(=O)(OCC)OCC | inactive
Brc1ccc(Br)cc1 | inactive
CC1(C)C(C(=O)OC(C#N)c2cccc(Oc3ccccc3)c2)C1(C)C (stereo not given) | inactive
COC(=O)Nc1nc2ccccc2[nH]1 | inactive
Cc1cccc(N=Nc2ccc(N(C)C)cc2)c1 | inactive
COP(=S)(OC)Oc1ccc(Sc2ccc(OP(=S)(OC)OC)cc2)cc1 | inactive
COc1ccc(C=O)cc1OC | inactive
C=C(C)C#N | inactive
Clc1ccc(C(Cl)(Cl)Cl)cc1 | inactive
O=C(O)CF | inactive
CSc1nc(NC(C)C)nc(NC(C)C)n1 | inactive
CCCCOC(=O)COC(=O)c1ccccc1C(=O)OCCCC | inactive
O=NN1CCOCC1 | inactive
Nc1ccc2ccccc2c1 | inactive
CS(=O)(=O)NC(=O)c1cc(Oc2ccc(C(F)(F)F)cc2Cl)ccc1[N+](=O)[O-] | inactive
CC(C)(C#N)N=NC(C)(C)C#N | inactive
